Inconclusive results are not listed. A number with no mark means an inactive call. Activity calls are given as the source filed them. Calls come from the whole dose curve; as a rule, active = well fitted activation curve with a large enough effect in the repeat runs; inconclusive = weak or mixed curves; inactive = no such curve, though single readings can be large or run the other way.
target: Nuclear receptor subfamily 1 group I member 2 (Homo sapiens) (UniProt O75469); test: CYP3A4 induction through human pregnane X receptor (PXR) by small molecules, qHTS assay (AID 1346984); settings: DPX-2 HepG2 PXR, CYP3A4-luciferin luminescence, 24 h; series mostly up to 46.1 µM; activation: at the top concentration; note: nearly all actives have a fitted effect of over 40% in size
Description: National Center for Advancing Translational Sciences [NCATS]
NIH Chemical Genomics Center [NCGC]
U.S. Environmental Protection Agency [EPA]
National Institutes of Environmental Health Sciences [NIEHS]
National Toxicology Program [NTP]
The Pregnane X receptor (PXR), a ligand activated nuclear receptor plays a critical role in the regulation of genes involved in drug metabolism and transporters. Activation of PXR is responsible for unwanted adverse drug reactions. PXR binds xenobiotics and when compounds interact with PXR enhances the expression of CYP3A genes. Identifying the compounds with the potential for PXR activation and CYP3A4 induction can be of importance in improving the efficacy of drugs with less toxicity and avoiding drug-drug interactions.
DPX-2 (Puracyp, Inc.) cell lines, used for screening against human PXR activation has HepG2 cells co-transfected with a PXR response element and a luciferase construct containing CYP3A4 promoter. Increase in luciferase activity can be used to identify the compounds that cause the induction of CYP3A4.
DPX-2 cells were dispensed at 2,000 cells per well in 5uL of assay medium into white, solid-bottom 1536-well plates using a Multidrop Combi dispenser (Thermo Scientific). The assay plates were incubated at 37C for 5hr before transferring 23nL of test compounds dissolved in DMSO and positive control via Pintool station (Wako). The assay plates were incubated at 37C for 24hr. After 24hr compound treatment, 1uL of 3uM (final concentration) P450 substrate (P450-Glo CYP3A4 screening system with Luciferin-IPA, Promega) was added by a Flying Reagent Dispenser (FRD, Aurora Discovery). The assay plates were incubated for 3hr at 37C. Then 5ul One-Glo assay reagent (Promega) was added to each plate by an FRD and following 30 min incubation at room temperature, luciferase activity was quantified on a ViewLux plate reader (Perkin Elmer).
% is set by controls: 0 for no effect and ±100 for the full control effect; potency is the fitted concentration of half-maximal effect.

In order of falling “activation” value:
1. CCOc1ccccc1O[C@H](c1ccccc1)[C@H]1CNCCO1  18.9%
2. CC(=O)OCC(=O)NCCCOc1cccc(CN2CCCCC2)c1  8.25%
3. OC[C@H]1O[C@@H](n2cnc3c(=S)nc[nH]c32)[C@H](O)[C@@H]1O  6.6%
4. Oc1cccc(O)c1O  6.49%
5. Cc1ccc(Cl)c(Nc2ccccc2C(=O)O)c1Cl  3.96%
6. O=C(O)CCc1nc(-c2ccccc2)c(-c2ccccc2)o1  3%
7. C[C@@H]1CC(=O)NN=C1c1ccc(NN=C(C#N)C#N)cc1  1.68%
8. CN(C)CCN1C(=O)c2ccccc2N(C)c2ccccc21  0%
9. CCN(CC)CCNC(=O)COc1ccc(OC)cc1  -0.0327%
10. CC[N+](CC)(CCNC(=O)C(=O)NCC[N+](CC)(CC)Cc1ccccc1Cl)Cc1ccccc1Cl  -0.421%
11. COc1ncnc(NS(=O)(=O)c2ccc(N)cc2)c1OC  -0.543%
12. O=C(O)CCC(=O)C(=O)O  -0.744%
13. O=C(/C=C/c1ccc(O)c(O)c1)O[C@@H]1C[C@@](OC(=O)/C=C/c2ccc(O)c(O)c2)(C(=O)O)C[C@@H](O)[C@@H]1O  -1.16%
14. COc1ccccc1N1CCN(CCCCNC(=O)c2ccc(-c3ccc(C(C)=O)cc3)cc2)CC1  -1.48%
15. O=C(O)c1ccc(OCCCOc2ccc(C(=O)O)cc2)cc1  -1.53%
16. COc1cc(C(=O)NCCCCCC(=O)O)cc(OC)c1OC  -1.63%
17. Nc1ncnc2c1ncn2[C@H]1CC[C@@H](CO)O1  -2.02%
18. Cc1[nH]cnc1CN1CCc2c(c3ccccc3n2C)C1=O  -5.41%
19. CCOC(C)=O  -6.53%
20. NNC(=O)CP(=O)(c1ccccc1)c1ccccc1  -6.75%
21. CC1(CN2CCC(n3c(=O)[nH]c4ccccc43)CC2)OCc2ccccc2-n2cccc21 (stereo not given)  -9.02%
22. O[C@@H]1CO[C@H]2[C@@H]1OC[C@@H]2O  -9.76%
23. CCOC(=O)c1ccc(C#Cc2ccc3c(c2)C(C)(C)CCS3)nc1  -10.4%
24. O=C(CCCN1CC=C(n2c(=O)[nH]c3ccccc32)CC1)c1ccc(F)cc1  -14.8%
25. Cc1cc2c(OCC(CNC(C)(C)C)OC(=O)c3ccccc3)cccc2[nH]1 (stereo not given)  -15.3%
26. Cc1ccc2c(Br)cc(Br)c(O)c2n1  -16.7%
27. O=C(O)c1cccc(-c2noc(-c3ccccc3F)n2)c1  -21.9%
28. CC(C)Nc1cccnc1N1CCN(C(=O)c2cc3cc(NS(C)(=O)=O)ccc3[nH]2)CC1  -22.4%

In order of rising “activation” value:
1. C/C=C(/C(=C/C)c1ccc(O)cc1)c1ccc(O)cc1  -6.08% [at 20.6 µM]
2. O=C(OCC(O)CO)c1ccccc1Nc1ccnc2cc(Cl)ccc12 (stereo not given)  3.76% [at 20.6 µM]
3. C=C1c2cccc(O)c2C(O)=C2C(=O)[C@]3(O)C(O)=C(C(N)=O)C(=O)[C@@H](N(C)C)[C@@H]3[C@@H](O)[C@H]12  7.79% [at 20.6 µM]
4. CC1(C)O[C@@H]2C[C@H]3[C@@H]4C[C@H](F)C5=CC(=O)C=C[C@]5(C)[C@H]4[C@@H](O)C[C@]3(C)[C@]2(C(=O)CO)O1  23.3% [at 20.6 µM]
5. CCCCOc1ccc(OCCCN2CCOCC2)cc1  26.5% [at 20.6 µM]

For `O=C1C(=O)c2ccccc2C(O)=C1C1CCC(c2ccc(Cl)cc2)CC1` (stereo not given), the Potency was 2.51 µM (active).
With `CN1CCCC(n2nc(Cc3ccc(Cl)cc3)c3ccccc3c2=O)CC1` (stereo not given) the Potency was 28.2 µM (active).
In the case of `CCCCCCNC(=O)n1cc(F)c(=O)[nH]c1=O`, the Potency is reported as 0.794 µM (active).
With `CC(C)=CCC1C(=O)N(c2ccccc2)N(c2ccccc2)C1=O` the Potency was 5.01 µM (active).
With `Oc1ccc(Cl)c2cccnc12` the Potency was 2.51 µM (active).
With `O=C1c2ccccc2C(=O)C1c1ccc(Br)cc1` the Potency was 25.1 µM (active).
For `CN(C)CCC=C1c2ccccc2C=Cc2ccccc21`, the Potency was 31.6 µM (active).
